# Records with an inconclusive call do not appear. Entries that show only a call come without a potency. Calls of active or inactive are those of the source. Unless noted, calls follow the shape of the dose curve; as a rule, active = well fitted curve in the direction sought with a large enough effect; inconclusive = small, poorly fitted or top-dose-only effect, or another doubt; inactive = no such curve, though single readings can be large; an effect the other way counts as inactive or inconclusive.
# Tests used:
# [1] = MultiTox-Fluor Cytotoxicity Assay - LYMP1-001 - Live Cells (AID 947); also: potency is read from the fitted curve at half-maximal effect
# [2] = Cell Viability - LYMP1-002 - Assay at 16 hr (AID 948); also: potency is read from the fitted curve at half-maximal effect
# In short: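 In this qHTS, lymphoblastoid LYMP1-002 cells (human) receive compounds for 16 hr at 37 C. Viability is taken from CellTiter-Glo ATP luminescence, and AC50 derives from standard Hill fits.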
# [3] = MultiTox-Fluor Cytotoxicity Assay - LYMP1-002 - Live Cells (AID 955); also: potency is read from the fitted curve at half-maximal effect
# In short: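 After 16 h compound exposure at 37 C, live LYMP1-002 lymphoblastoid cells (2500/well) were quantified by cleavage of cell-permeant GF-AFC substrate, read at 405/510 nm after 60 min. Concentration-response fitted with Hill equation for AC50.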
# [4] = MultiTox-Fluor Cytotoxicity Assay - LYMP1-003 - Dead Cells (AID 961); also: nearly all actives have a fitted effect of over 70% in size; also: potency is read from the fitted curve at half-maximal effect
# In short: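 LYMP1-003 human lymphoblastoid cells (2500/well) exposed to compound 16 h at 37 C in complete medium; dead-cell protease read with bis-AAF-R110 fluorescence (Ex/Em 485/520) after 60 min at room temperature. Normalized to DMSO and 15 uM tetraoctylammonium bromide; AC50 from Hill fit.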
# [5] = MultiTox-Fluor Cytotoxicity Assay - LYMP1-003 - Live Cells (AID 962); also: potency is read from the fitted curve at half-maximal effect
# In short: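 Live-cell protease activity (GF-AFC substrate, 405/510 nm, 60 min at room temperature) after 16 h, 37 C compound exposure of human lymphoblastoid LYMP1-003 cells; concentration-response fitted to the Hill equation for AC50.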
# [6] = Cell Viability - LYMP1-003 - Assay at 24 hr (AID 963); also: potency is read from the fitted curve at half-maximal effect
# In short: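 Concentration-response qHTS: ATP loss measured by CellTiter-Glo luminescence after 24 h compound exposure at 37 C. Cells were LYMP1-003 human lymphoblastoid, 2500 per well. AC50 derived via standard Hill equation modeling.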
# [7] = biological target: Pyruvate kinase PKM (Homo sapiens) (UniProt P14618); assay: qHTS Assay for Activators of Human Muscle Pyruvate Kinase (AID 954; active = well fitted curve in the direction sought with a large enough effect, not every such curve was filed as active)
# In short: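 Compound pinned into substrate mix (0.5 mM PEP, 0.1 mM ADP), then 0.1 nM PKM2 added; 1 h, RT. Stop/detection luciferase reagent added, luminescence read. Normalized to no-inhibition and no-enzyme or reference-inhibitor controls.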
# [8] = biological target: Alpha-galactosidase (Coffea arabica) (UniProt Q42656); assay: Counterscreen for Glucocerebrosidase Inhibitors: qHTS Assay for Coffee Bean alpha-Galactosidase at pH 4.5 (AID 957); also: series mostly up to about 77 µM
# In short: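 Fluorogenic qHTS at pH 4.5 (citrate buffer with Tween-20): 2 nM enzyme, 80 uM 4-MU-alpha-galactoside substrate, compound titrated 0.7 nM to 77 uM, 20 min room temperature. Glycine/NaOH stop; 4-MU read Ex 365/Em 440; Hill-equation AC50 against no-enzyme and enzyme controls.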
# Alpha-galactosidase (Coffea arabica), sequence (Q42656 whole entry, looked up): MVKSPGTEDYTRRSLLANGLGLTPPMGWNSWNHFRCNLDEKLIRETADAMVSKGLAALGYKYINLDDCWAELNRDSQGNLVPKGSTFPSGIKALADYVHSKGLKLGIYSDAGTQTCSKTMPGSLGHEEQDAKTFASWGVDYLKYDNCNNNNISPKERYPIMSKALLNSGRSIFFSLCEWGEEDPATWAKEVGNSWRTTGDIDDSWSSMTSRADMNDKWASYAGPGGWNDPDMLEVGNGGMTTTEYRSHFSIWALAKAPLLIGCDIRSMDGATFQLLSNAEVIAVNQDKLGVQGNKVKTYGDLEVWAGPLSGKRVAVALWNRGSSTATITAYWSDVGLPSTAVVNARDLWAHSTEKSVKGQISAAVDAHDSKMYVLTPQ
# Pyruvate kinase PKM (Homo sapiens), sequence (P14618 whole entry, looked up): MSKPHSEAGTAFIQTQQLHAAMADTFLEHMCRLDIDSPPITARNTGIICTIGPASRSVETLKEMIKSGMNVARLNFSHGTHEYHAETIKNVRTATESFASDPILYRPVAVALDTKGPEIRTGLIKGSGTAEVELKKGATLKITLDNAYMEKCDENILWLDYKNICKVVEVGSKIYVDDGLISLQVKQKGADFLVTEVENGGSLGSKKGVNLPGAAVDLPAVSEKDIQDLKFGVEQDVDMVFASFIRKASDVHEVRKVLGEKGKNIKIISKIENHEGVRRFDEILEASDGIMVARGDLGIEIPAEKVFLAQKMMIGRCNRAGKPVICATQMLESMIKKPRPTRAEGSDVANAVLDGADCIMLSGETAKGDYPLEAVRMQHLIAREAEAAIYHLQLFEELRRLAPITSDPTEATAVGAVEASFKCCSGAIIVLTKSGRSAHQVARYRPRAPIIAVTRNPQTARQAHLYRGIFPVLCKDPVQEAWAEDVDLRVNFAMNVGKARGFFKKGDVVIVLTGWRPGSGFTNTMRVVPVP
Compound,Potency [1],Potency [2],Potency [3],Potency [4],Potency [5],Potency [6],outcome [7],outcome [8]
COc1ccc2c(c1OC)C(=O)OC2C1c2cc3c(cc2CCN1C)OCO3 (stereo not drawn),inactive,inactive,inactive,inactive,inactive,inactive,–,–
[Cl-].[Cl-].[Hg+2],31.6 µM (active),10 µM (active),10 µM (active),–,15.8 µM (active),7.94 µM (active),–,–
O=CC=O,inactive,inactive,inactive,inactive,inactive,inactive,–,–
S=C=S,inactive,inactive,inactive,inactive,inactive,inactive,–,–
O=Cc1ccco1,inactive,inactive,inactive,inactive,inactive,inactive,–,–
CC(C)CCON=O,–,inactive,inactive,inactive,inactive,inactive,–,–
C=CCN=C=S,inactive,inactive,inactive,inactive,inactive,inactive,–,–
COC1=CC(=O)O[C@@H](/C=C/c2ccccc2)C1,inactive,inactive,inactive,inactive,inactive,inactive,–,–
O=C(O)C(Cl)(Cl)Cl,inactive,inactive,inactive,inactive,inactive,inactive,–,–
O=C1C=CC(=O)C=C1,inactive,inactive,inactive,inactive,inactive,inactive,inactive,inactive
CCCCCCCCOC(=O)c1ccccc1C(=O)OCCCCCCCC,inactive,inactive,inactive,inactive,inactive,inactive,–,–
CC(C)Nc1ccc(Nc2ccccc2)cc1,31.6 µM (active),39.8 µM (active),25.1 µM (active),25.1 µM (active),50.1 µM (active),50.1 µM (active),–,–
CCCCCl,inactive,inactive,inactive,inactive,inactive,inactive,–,–
